# Results from PubChem BioAssay (NCI).
# This is part of a sample that, as a whole, favours compounds with a hit. Of some 79,000 tested, about 15% had one in any assay. A number with no mark means an inactive call. The source made the active and inactive calls. Cut-off read from the data, not from the text of the source: active = growth inhibition above about 70%; inactive = the rest.
# Tests used:
# [1] = NCI Yeast Anticancer Drug Screen. Data for the wt1 strain (AID 149);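 note: 0% = growth of vehicle-treated wt1 cultures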; details: S. cerevisiae wt1 strain (SPY 50644) growth inhibition, active compounds read high
# Summary of the method: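 wt1 yeast, compound-treated; % growth inhibition vs vehicle control.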
# [2] = NCI Yeast Anticancer Drug Screen. Data for the rad50EPP+ strain (AID 151);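 note: 0% = growth of vehicle-treated control cultures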; details: S. cerevisiae rad50 mutant strain, active compounds read high
# Summary of the method: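 Genetically defined yeast (rad50EPP+, DNA damage repair alteration) is grown with compound, and inhibition of growth is expressed relative to vehicle-treated controls.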
# [3] = NCI Yeast Anticancer Drug Screen. Data for the mgt1 strain (AID 153); details: S. cerevisiae mgt1 mutant growth inhibition, active compounds read high
# Summary of the method: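 In the mgt1 strain, test compounds were added and growth inhibition was determined relative to vehicle-treated controls.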
# [4] = NCI Yeast Anticancer Drug Screen. Data for the rad50 strain (AID 155);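 note: 0% = growth of vehicle-only cultures of the same strain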; details: S. cerevisiae rad50 strain growth inhibition, active compounds read high
# Summary of the method: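 Genetically altered yeast (DNA repair pathway); compound treatment; growth inhibition vs vehicle ctrl.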
# [5] = NCI Yeast Anticancer Drug Screen. Data for the mec2-1 strain (AID 157); details: S. cerevisiae mec2-1 strain, active compounds read high
# Summary of the method: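 Each compound was tested on mec2-1 yeast, a strain altered in DNA damage repair or cell cycle control. Growth inhibition is reported relative to vehicle.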
# [6] = NCI Yeast Anticancer Drug Screen. Data for the rad14 strain (AID 159);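 note: 0% = growth of vehicle-treated control cultures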; details: S. cerevisiae rad14 strain growth inhibition, active compounds read high
# Summary of the method: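 Test compounds were applied to a repair-deficient yeast strain. Its growth was then compared with that of cultures given vehicle alone, and inhibition was expressed relative to those controls.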
# [7] = NCI Yeast Anticancer Drug Screen. Data for the sgs1 mgt1 strain (AID 161);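 note: 0% = growth of cultures given vehicle only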; details: S. cerevisiae sgs1 mgt1 strain, active compounds read high
# Summary of the method: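 Read-out: growth inhibition vs vehicle controls. Cells: mutant yeast strain deficient in DNA damage repair.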
# [8] = NCI Yeast Anticancer Drug Screen. Data for the CLN2oe strain (AID 163);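 note: 0% = growth of vehicle-only control cultures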; details: S. cerevisiae CLN2oe strain, active compounds read high
# Summary of the method: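 First, the altered yeast strain was treated with each compound; second, its growth was measured; finally, inhibition was derived by comparison with vehicle controls.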
# [9] = NCI Yeast Anticancer Drug Screen. Data for the cln2 rad14 strain (AID 165);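 note: 0% = growth equal to vehicle treated cultures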; details: S. cerevisiae cln2 rad14 strain, active compounds read high
# Summary of the method: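 Test compounds were added to cln2 rad14 yeast cultures; inhibition of growth was then determined by comparison with vehicle treatment.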
# [10] = NCI Yeast Anticancer Drug Screen. Data for the bub3 strain (AID 167); details: S. cerevisiae bub3 mutant strain, active compounds read high
# Summary of the method: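 Yeast carrying a defined mutation is treated with each compound, and growth is compared with that of vehicle-exposed cells to give inhibition.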
# [11] = NCI Yeast Anticancer Drug Screen. Data for the wt2 strain (AID 169);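 note: 0% = growth of vehicle-treated yeast cultures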; details: S. cerevisiae wt2 strain growth inhibition, active compounds read high
# Summary of the method: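 The panel's yeast strains carry defined changes in DNA repair or cell cycle genes. Each strain is grown with compound, and growth loss is scored relative to vehicle.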
# [12] = NCI Yeast Anticancer Drug Screen. Data for the mlh1 strain (AID 171);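 note: 0% = growth of vehicle-treated control cultures of the same strain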; details: S. cerevisiae mlh1 strain growth inhibition, active compounds read high
# Summary of the method: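 Inhibition values reflect reduced yeast growth in the presence of compound, referenced to vehicle controls, using a strain chosen for its alteration in DNA repair or cell cycle control.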
# [13] = NCI Yeast Anticancer Drug Screen. Data for the sgs1 strain (AID 173);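 note: 0% = growth of vehicle-only control cultures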; details: S. cerevisiae sgs1 mutant, active compounds read high
# Summary of the method: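 Vehicle-treated cultures served as reference for growth inhibition of a yeast strain altered in DNA damage repair or cell cycle control after compound exposure.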
# [14] = NCI Yeast Anticancer Drug Screen. Data for the mlh1 rad18 strain (AID 175); details: S. cerevisiae mlh1 rad18 strain growth inhibition, active compounds read high
# Summary of the method: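 Inhibition values reflect reduced growth of mutant yeast versus vehicle-treated controls following compound exposure; the mutations affect DNA damage repair.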
# [15] = NCI Yeast Anticancer Drug Screen. Data for the rad18 strain (AID 177); details: S. cerevisiae rad18 mutant growth inhibition, active compounds read high
# Summary of the method: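 Steps: expose repair-mutant yeast to compound; measure growth; express as inhibition relative to vehicle control.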
# [16] = at 5.0 µM (retest, dose inferred, filed as 0.5)
# [17] = at 50.0 µM (retest, dose inferred, filed as 5.0)
smiles,measurement,setting,value
COc1ccc(OC)c2cc3ccccc3cc12,growth inhibition,[1]; at 1.2 µM,-19%
same,growth inhibition,[1]; at 3.7 µM,-19%
same,growth inhibition,[1]; at 11.0 µM,-12%
same,growth inhibition,[1]; at 33.0 µM,-8%
same,growth inhibition,[1]; at 100.0 µM,-4%
same,growth inhibition,[2]; at 1.2 µM,-13%
same,growth inhibition,[2]; at 3.7 µM,7%
same,growth inhibition,[2]; at 11.0 µM,46%
same,growth inhibition,[2]; at 33.0 µM,52%
same,growth inhibition,[2]; at 100.0 µM,60%
same,growth inhibition,[3]; at 1.2 µM,25%
same,growth inhibition,[3]; at 3.7 µM,14%
same,growth inhibition,[3]; at 11.0 µM,15%
same,growth inhibition,[3]; at 33.0 µM,18%
same,growth inhibition,[3]; at 100.0 µM,24%
same,growth inhibition,[4]; at 1.2 µM,-1%
same,growth inhibition,[4]; at 3.7 µM,-1%
same,growth inhibition,[4]; [16],52%
same,growth inhibition,[4]; at 11.0 µM,10%
same,growth inhibition,[4]; at 33.0 µM,17%
same,growth inhibition,[4]; [17],81% (active)
same,growth inhibition,[4]; at 50.0 µM,74.3% (active)
same,growth inhibition,[4]; at 100.0 µM,4%
same,growth inhibition,[5]; at 1.2 µM,-5%
same,growth inhibition,[5]; at 3.7 µM,-11%
same,growth inhibition,[5]; [16],63%
same,growth inhibition,[5]; at 11.0 µM,-6%
same,growth inhibition,[5]; at 33.0 µM,21%
same,growth inhibition,[5]; [17],87% (active)
same,growth inhibition,[5]; at 50.0 µM,85.2% (active)
same,growth inhibition,[5]; at 100.0 µM,8%
same,growth inhibition,[6]; at 1.2 µM,-4%
same,growth inhibition,[6]; at 3.7 µM,-6%
same,growth inhibition,[6]; at 11.0 µM,-3%
same,growth inhibition,[6]; at 33.0 µM,4%
same,growth inhibition,[6]; at 100.0 µM,18%
same,growth inhibition,[7]; [16],-24%
same,growth inhibition,[7]; [17],27%
same,growth inhibition,[7]; at 50.0 µM,73.1% (active)
same,growth inhibition,[8]; at 1.2 µM,12%
same,growth inhibition,[8]; at 3.7 µM,14%
same,growth inhibition,[8]; at 11.0 µM,16%
same,growth inhibition,[8]; at 33.0 µM,19%
same,growth inhibition,[8]; at 100.0 µM,3%
same,growth inhibition,[9]; [16],46%
same,growth inhibition,[9]; [17],51%
same,growth inhibition,[9]; at 50.0 µM,39.6%
same,growth inhibition,[10]; at 1.2 µM,22%
same,growth inhibition,[10]; at 3.7 µM,8%
same,growth inhibition,[10]; [16],36%
same,growth inhibition,[10]; at 11.0 µM,22%
same,growth inhibition,[10]; at 33.0 µM,33%
same,growth inhibition,[10]; [17],64%
same,growth inhibition,[10]; at 50.0 µM,89.7% (active)
same,growth inhibition,[10]; at 100.0 µM,32%
same,growth inhibition,[11]; at 1.2 µM,-23%
same,growth inhibition,[11]; at 3.7 µM,-28%
same,growth inhibition,[11]; at 11.0 µM,-16%
same,growth inhibition,[11]; at 33.0 µM,-8%
same,growth inhibition,[11]; at 100.0 µM,9%
same,growth inhibition,[12]; at 1.2 µM,14%
same,growth inhibition,[12]; at 3.7 µM,9%
same,growth inhibition,[12]; at 11.0 µM,8%
same,growth inhibition,[12]; at 33.0 µM,20%
same,growth inhibition,[12]; at 100.0 µM,19%
same,growth inhibition,[13]; at 1.2 µM,-12%
same,growth inhibition,[13]; at 3.7 µM,-12%
same,growth inhibition,[13]; at 11.0 µM,-5%
same,growth inhibition,[13]; at 33.0 µM,-1%
same,growth inhibition,[13]; at 100.0 µM,7%
same,growth inhibition,[14]; [16],48%
same,growth inhibition,[14]; [17],81% (active)
same,growth inhibition,[14]; at 50.0 µM,70.2% (active)
same,growth inhibition,[15]; at 1.2 µM,5%
same,growth inhibition,[15]; at 3.7 µM,4%
same,growth inhibition,[15]; at 11.0 µM,21%
same,growth inhibition,[15]; at 33.0 µM,24%
same,growth inhibition,[15]; at 100.0 µM,50%
